This is a sample that favours compounds with a hit; in the whole collection about 3.4% have one here.
FBW7 activator = human FBW7 E3 ligase activation, primary screen. Q969H0. 650,000 tested, 0.13% active. normalized activity (activation), % at 26.1 µM. AlphaScreen FBW7–phospho-cyclin E peptide binding, activator screen; in the data active = normalized activity above about 1.9%;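 also: purified mutant Fbw7 with reduced substrate affinity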
GPR151 ag = activators of human GPR151 | Q8TDV0 | PathHunter beta-arrestin GPR151 cells, luminescence | activation, % at 11.2 µM | 650,000 tested, 1% active; in the data active = activation above about 4.9%;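 also: 0% = median of compound wells and 100% = cells with positive control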
Target sequence (Q8TDV0 whole entry, looked up): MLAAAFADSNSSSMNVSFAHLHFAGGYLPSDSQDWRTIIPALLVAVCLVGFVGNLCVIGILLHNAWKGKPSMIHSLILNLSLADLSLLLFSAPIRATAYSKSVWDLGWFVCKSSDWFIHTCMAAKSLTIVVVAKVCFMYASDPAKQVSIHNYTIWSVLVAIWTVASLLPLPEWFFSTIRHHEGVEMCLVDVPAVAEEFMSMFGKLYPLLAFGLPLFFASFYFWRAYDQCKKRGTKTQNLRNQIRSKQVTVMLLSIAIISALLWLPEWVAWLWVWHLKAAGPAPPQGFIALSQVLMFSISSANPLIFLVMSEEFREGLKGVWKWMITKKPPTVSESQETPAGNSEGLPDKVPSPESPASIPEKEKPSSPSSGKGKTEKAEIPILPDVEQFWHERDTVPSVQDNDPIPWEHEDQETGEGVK
MITF primary = inhibitors of human MITF | 650,000 tested, 0.91% active | inhibition, % at 2.6 µM | AlphaScreen MITF homodimerization, bead proximity signal | O75030; in the data active = inhibition above about 50%;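 also: 0% = vehicle wells with protein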
TEAD-YAP block = TEAD-YAP interaction inhibition; HEK-TIYL cells, TEAD-Gal4/YAP UAS-luciferase luminescence; inhibition, % at 9.12 µM; 640,000 tested, 1.4% active; AID 1259422; in the data active = inhibition above about 32%;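 also: 0% = median of test compound wells and 100% = reference inhibitor wells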
* hit, by the source's call; ! = not active in a repeat.

SMILES	FBW7 activator	GPR151 ag	MITF primary	TEAD-YAP block
C=CCN=c1scc(-c2ccco2)n1/N=C/c1cccs1	-1	1	22	34*
Cc1cccc(OC(=O)c2nc(S(C)(=O)=O)ncc2Cl)c1C	0	0	15	56*
COc1cc(OC)cc(-c2cc3nc(C)c(CCC(=O)O)c(C)n3n2)c1	0	1	5	56*
Cc1ccc2nc(=S)nc(-c3ccccc3)n2c1	0	1	-6	70*
COc1cc(CN2CCN(Cc3cccc(C)c3)CC2)cc(OC)c1O	0	0	46	-6
O=C(O)CCc1ccc(-c2cnn3c(NCc4ccco4)ccnc23)cc1	1	-4	19	33*
O=[N+]([O-])c1ccccc1C1CC(c2ccccc2)=NN1 (stereo not drawn)	0	1	-3	40*
c1cc(-n2cnc3c(NCCN4CCOCC4)nc(NCCN4CCOCC4)nc32)cs1	0	1	4	16
Oc1ccc(/C=C/c2cc(O)cc(O)c2)cc1	0	-6	-6	89*!
CC(C)n1c(=O)c(=O)[nH]c2cc(C(F)(F)F)ccc21	0	-1	2	-2
Cc1cc(Br)ccc1OCC(=O)Nc1cccc([N+](=O)[O-])c1	1	-3	9	-75
Cc1ccc2oc(=O)c3cnn(CC(=O)NCCN4CCc5ccccc5C4)c3c2c1	0	0	11	1
COc1cc(C2N3CC4(C)CN2CC(C)(C3)C4=O)ccc1O (stereo not drawn)	0	0	8	0
NC(=O)c1ccccc1Nc1ncnc2c1nc1n2CCCCC1	0	1	-11	48*
CCn1nc(C)c(CNC(=O)c2ccc(OC3CCN(Cc4ccccn4)CC3)cc2)c1C	0	0	9	52*
O=C(Nc1cc(C(F)(F)F)ccc1Cl)c1ccc(Cl)c([N+](=O)[O-])c1	0	-1	2	45*
CC1=NN(c2ccc(Br)cc2)C(=O)/C1=C\c1ccc(-c2c(Br)cc([N+](=O)[O-])cc2Br)o1	0	-1	14	-2
COc1ccc(CN2CCN(C3CCCC3)CC2)cc1Br	0	-1	23	2
COc1cnc(-c2ccccn2)nc1-c1ccc(C(F)(F)F)cc1	0	1	24	27
CCOC(=O)c1[nH]c2ccccc2c1NC(=O)OC	0	-1	-4	-10
O=C1C(=O)N(C2CCCC2)C(=O)N1C1CCCCC1	0	0	-5	-13
Cc1[nH][nH]c(=O)c1C(c1ccc(-c2cccc([N+](=O)[O-])c2)o1)c1c(C)[nH][nH]c1=O	0	0	1	0
CCOC(=O)c1cnc2ccc(OC)cc2c1NCC(C)O (stereo not drawn)	0	-1	16	7
CCC(=O)Oc1ccc(C(=O)Nc2ccc(N(C)C)cc2)cc1	0	-1	-9	38*
CCOC(=O)N1CCN(S(=O)(=O)c2ccc(C(=O)Nc3ccc(F)cc3)cc2)CC1	0	0	4	41*
SMILES	FBW7 activator	GPR151 ag	MITF primary	TEAD-YAP block
CCN=c1scc(-c2ccccc2)n1/N=C/c1ccccn1	-1	-2	1	55*
OCCNc1nc(Nc2ccc(N3CCOCC3)cc2)nc2c1ncn2-c1ccsc1	0	0	2	60*
COc1ccc(NS(=O)(=O)c2ccc(NC(=O)c3cccc([N+](=O)[O-])c3)cc2)cc1	0	0	3	33*
Nc1nonc1-c1nc2ccccc2n1CC(=O)N/N=C/c1ccncc1	0	1	0	53*
O=C(NCC1CCCO1)c1ccc2c(=O)n(Cc3ccco3)c(SCC(=O)N3CCN(c4ccccc4)CC3)nc2c1 (stereo not drawn)	0	0	-2	35*
Cc1ccc(NC(=O)/C(=C\c2ccc([N+](=O)[O-])o2)NC(=O)c2ccc(Cl)cc2)cc1	0	0	15	0
CC(C)Oc1ccc(/C=C/c2ccc3cccc(O)c3n2)cc1	0	-9	5	80*
C=CCOC(=O)C1=C(C)NC(SCC(=O)Nc2nccs2)=C(C#N)C1c1ccc(O)c(OC)c1 (stereo not drawn)	0	2	-10	0
O=c1c(Cl)c(Cl)cnn1-c1ccccc1	0	0	-4	93*
COC(=O)c1cc(S(=O)(=O)NCc2ccccc2Cl)c[nH]1	0	0	13	0
COC(=O)c1[nH]c2c(c1C)C(=O)CC(c1cc(OC)ccc1OC)C2 (stereo not drawn)	0	0	-5	46*
C=CCc1ccccc1OCCN1CCCC1	0	0	26	8
Cc1occc1C(=O)Nc1ccc(S(=O)(=O)Nc2cnc3ccccc3n2)cc1	0	-1	11	-3
Oc1ccc(C2=Nn3c(nnc3-c3ccccc3O)SC2)cc1O	0	3	22	41*
COc1ccc2c(c1)OC(C)CN(CC=C(C)C)C2 (stereo not drawn)	0	2	2	10
COc1ccc(Br)cc1/C=N/N=C(N)N	0	-2	3	42*
Clc1ccc(-c2cn3c4ccccc4n(CCN4CCCCC4)c3n2)cc1	5.0*	0	-28	4
COc1cc(C2C(C(=O)Nc3cccc(F)c3)=C(C)NC3=C2C(=O)CC(C)(C)C3)ccc1O (stereo not drawn)	0	1	-2	-3
COc1cc(C(=O)Nc2nnc(C)s2)c(Br)c(OC)c1OC	1	-2	-9	-1
O=C(CN1CCN(S(=O)(=O)c2ccc(Cl)cc2)CC1)c1ccc(O)c(O)c1	0	-1	82*	-3
COC(=O)c1ccc(NC(=O)c2cc(OC(C)=O)cc(OC(C)=O)c2)cc1	0	1	2	45*
Cc1cc(C)n(CCN(C)C(=O)CCc2nnc(Cc3c[nH]c4ccccc34)o2)n1	0	1	10	-3
CC(=O)c1ccc(Sc2nnnn2-c2ccccc2)c([N+](=O)[O-])c1	0	-2	4	33*
CC1=CC(C)(C)N2C(=O)C(=O)c3cc(OC(=O)c4ccccc4F)cc1c32	0	0	5	45*
CC(=O)c1c(C)[nH]c(C(=O)OCC(=O)NC(=O)NC2CCCC2)c1C	0	0	12	29
SMILES	FBW7 activator	GPR151 ag	MITF primary	TEAD-YAP block
O=C1CCCN1CCCNc1nc(NC2CCN(Cc3ccccc3)CC2)nc2c1ncn2-c1ccsc1	0	0	-5	36*
COc1ccc2oc(=O)c(C(=O)Nc3ccc(C)cc3Br)cc2c1	0	1	-1	1
CCOC(=O)c1ccccc1NS(=O)(=O)c1ccc(OCC)cc1	0	-2	-15	48*
OC1(c2ccccc2)CSC(=Nc2cccnc2)N1CCCn1ccnc1 (stereo not drawn)	0	1	18	43*
COc1cc(-c2nc3sc4c(c3c(=O)[nH]2)CCCC4)ccc1OCCOc1ccccc1C	0	5	1	-15
Cc1ccc(NC(=O)CN(C)S(=O)(=O)c2cc3c(cc2Cl)NC(=O)CO3)cc1C	0	0	-14	-5
Cc1ccccc1C1c2[nH]c3ccccc3c2CCN1C(=O)CCCn1cncn1 (stereo not drawn)	0	0	-12	25
CC(C)N(CCNc1nc(-c2ccc(N3CCOCC3)nc2)nc2c1ncn2-c1ccsc1)C(C)C	0	0	6	43*
CC(=O)c1ccc(NC(=O)CN2CCCc3ccccc32)cc1	0	0	-3	5
O=C(CCNC(=O)c1ccccc1Cl)NCCCN1CCOCC1	0	1	-4	3
N/C(=N\OC(=O)/C=C/c1ccccc1)c1cccnc1	0	-1	13	-52
Cc1ccc(CN(C)CCc2ccccn2)cc1	0	0	35	-1
Cc1cccc(Nc2nc(-c3c(C)nc4cc(C)ccn34)cs2)c1	0	0	-12	11
